Screening results from PubChem BioAssay.
The list is not random: actives were taken first. Their share in the collection is about 6.9%.
SW480 rerep – inducers of DNA re-replication in SW480 colon cancer cells | Potency, µM (highest dose often 46.1 µM), for the others: at the highest dose re-replication activation, hits mostly activators | AID 624297 | SW480 DNA re-replication, Hoechst DNA content imaging, 48 h | 340,000 compounds, 1.8% hits; further: potency means the concentration at half of the fitted maximal effect; % of control where 0% means no effect; nearly all actives have a fitted effect of over 55% in size
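Readout is total intensity of Hoechst-stained nuclei, excited at 405 nm and collected at 500-530 nm. Compound treatment lasted 48 hr at 37 C in 5% CO2 before staining.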
IL1B secr inh – blocks inflammasome-driven IL-1 beta release. THP-1 LPS/ATP IL-1B secretion, AlphaLISA, 16 h; stronger effect = lower value. activity change, % at 57.5 µM. 360,000 compounds, 4.7% hits. AID 743279; in the data active means activity change below about -50%; inconclusive means mostly about -30% to -49%; further: on the % scale 0 is the no-effect control and ±100 the full control effect
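THP-1 cells pretreated 1 hr with compounds (up to 57.5 uM final), then stimulated with LPS (250 ng/mL final) plus ATP (1.25 mM final); secreted IL-1B measured by AlphaLISA after 16 hr, decreased signal indicating inhibition.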
Giardia killer – kills Giardia lamblia. Giardia lamblia trophozoite viability. activity change, % at 7.66 µM, hits read low. 340,000 compounds, 0.15% hits; in the data active means activity change below about -80%; inconclusive means between about -30% and that limit;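 further: parasites exposed to compound for two days anaerobically before the ATP read; on the % scale 0 is the no-effect control and ±100 the full control effect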
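Compounds were tested on trophozoites seeded at 100 cells/well and held 48 hrs at 37 deg C anaerobically. An ATP-based luminescent kit measured the remaining live cells.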
Vif-A3F inh – Vif-A3F binding inhibition. 390,000 compounds, 0.2% hits. HeLa A3F-eYFP + Vif (tagged APOBEC3F with the HIV-1 protein that degrades it), YFP fluorescence increase. Potency, µM (doses to about 46.1 µM), inactives show at the top dose activity, negative = active; further: potency means the concentration at half of the fitted maximal effect; % of control where 0% means no effect; nearly all actives have a fitted effect of over 65% in size
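HeLa cells stably expressing A3F-eYFP plus Vif, plated and incubated overnight at 37 deg C, then exposed to compounds overnight at 37 deg C. Blocked degradation read as raised yellow fluorescence (Ex 488/Em 500-530).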
Vif-APOBEC3G blk – Vif-A3G binding inhibition. Q9HC16. HeLa A3G-eYFP + Vif (tagged APOBEC3G with the HIV-1 protein that degrades it), YFP fluorescence, overnight. Potency, µM (series often up to 46.1 µM), for the others: at the highest dose activity, negative = active, most hits filed as inhibitors. 410,000 compounds, 0.076% hits; further: potency means the concentration at half of the fitted maximal effect; on the % scale 0 is the no-effect control and ±100 the full control effect; nearly all actives have a fitted effect of over 60% in size
Target sequence (Q9HC16 whole entry, looked up): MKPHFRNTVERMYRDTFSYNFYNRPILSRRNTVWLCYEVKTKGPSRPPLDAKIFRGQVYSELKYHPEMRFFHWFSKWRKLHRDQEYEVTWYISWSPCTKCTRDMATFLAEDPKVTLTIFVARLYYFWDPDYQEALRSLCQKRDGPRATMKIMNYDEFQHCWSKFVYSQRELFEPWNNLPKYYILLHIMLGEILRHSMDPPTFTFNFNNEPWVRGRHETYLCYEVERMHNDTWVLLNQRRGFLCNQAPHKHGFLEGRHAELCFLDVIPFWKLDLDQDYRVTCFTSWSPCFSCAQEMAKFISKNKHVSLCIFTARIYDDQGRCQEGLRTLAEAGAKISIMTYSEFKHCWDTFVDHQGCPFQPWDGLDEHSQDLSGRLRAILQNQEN
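Read-out is eYFP fluorescence (Ex 488/Em 500-530) from Vif-expressing HeLa A3G-eYFP cells; more signal means A3G escaped Vif-mediated degradation. Cells plated overnight, compound pinned in, incubated overnight at 37 deg C.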
MCF10A rereplic – inducers of DNA re-replication in MCF 10A breast cells. MCF 10A DNA re-replication, Hoechst nuclear intensity, 48 h. Potency, µM (highest dose often 46.1 µM), for the others: at the top dose activity, positive = re-replication, most hits filed as activators. 350,000 compounds, 2.9% hits. AID 624296; further: potency means the concentration at half of the fitted maximal effect; % of control where 0% means no effect; nearly all actives have a fitted effect of over 50% in size
The depositor's hits bear a star; ? = inconclusive; nt = not tested or not shown. Unless noted, the call rests on the fitted dose curve; in most records, active means well fitted curve in the direction sought with a large enough effect; inconclusive means small, poorly fitted or top-dose-only effect, or another doubt; inactive means no such curve, though single readings can be large; an effect the other way counts as inactive or inconclusive.

SMILES | SW480 rerep | IL1B secr inh | Giardia killer | Vif-A3F inh | Vif-APOBEC3G blk | MCF10A rereplic
Nc1ccc(Cn2ccc3c4c(N)nc(N)nc4ccc32)cc1 | ? | -99* | -7 | 0% | ? | 27%
COc1cc2c(cc1O)CC[C@@H]1[C@@H]2CC[C@]2(C)[C@@H](O)CC[C@@H]12 | 3.3µM* | -11 | 29 | -5% | ? | ?
COc1ccc(NC(=O)Nc2cc(C)cc(C)c2)cn1 | -5% | -2 | 6 | -1% | -2% | -3%
COc1ccc(CCNC(=O)C(=O)NCCOc2ccccc2Cl)cc1OC | -4% | 1 | -7 | 0% | -3% | 3%
CCSc1nccc(-c2nn(-c3ccc(C)cc3)ccc2=O)n1 | 7.3µM* | -3 | 15 | -4% | ? | 5.2µM*
CCOC(=O)c1cc2n(c1/N=C/N(C)C)-c1ccccc1C2=O | -2% | -11 | ? | 22µM* | ? | 3%
COc1ccc(C(=O)N=c2sc3cc(Cl)ccc3n2C)cc1 | nt | nt | nt | 3% | 5% | nt
CCOc1ccc(NC(=O)N2CCC(N3CCCCC3)CC2)cc1 | nt | nt | nt | 1% | 3% | nt
CCOc1cccc(C2C=C(c3ccc4c(c3)OCO4)NC(c3ccc(F)cc3)N2)c1O (centres undefined) | nt | nt | 8 | nt | -12% | nt
COc1ccc(-n2nnnc2C(c2cccs2)N2CCN(C/C=C/c3ccccc3)CC2)cc1 (centres undefined) | nt | 0 | nt | nt | -14% | nt
Cc1ccc(C2=C(O)c3ccccc3C(=O)C2=O)cc1 | 0% | 11 | -1 | 0% | 1% | -3%
Cc1cccc(-n2c3nc(=O)n(C)c(=O)c-3cc3c(C)nn(-c4ccccc4)c32)c1C | nt | nt | nt | -5% | 2% | nt
COc1ccc(CCN2C(=O)CSC2=S)cc1OC | 15µM* | -73* | -10 | -4% | -17% | 12µM*
O=c1c2cc(F)ccc2sn1-c1ccccc1 | ? | -2 | -8 | -15% | -18% | ?
COc1ccc(CCNC(=O)CN2C(=O)COc3ccccc32)cc1OC | nt | nt | nt | -9% | 3% | nt
COc1cc(-c2cc(C(=O)Nc3ccccc3N3CCOCC3)c3ccccc3n2)cc(OC)c1OC | 2% | -67* | 5 | 4% | -11% | ?
COc1ccc(OC)c(CCNC(=O)Cn2nc(C)n3c(cc4sccc43)c2=O)c1 | nt | nt | nt | -2% | 3% | nt
CCCC[n+]1c(-c2ccc(Cl)cc2Cl)csc1Nc1ccccc1 | 1% | -14 | -7 | 0% | -6% | 23µM*
O=C(Nc1ccc(N2CCCC2)c(Cl)c1)c1ccccc1F | nt | -50* | nt | -6% | -8% | nt
O=C1/C(=C/c2cccnc2)SC(=S)N1CCc1ccccc1 | -9% | -1 | -7 | 0% | -1% | 2%
S=C(NCCC(c1ccccc1)c1ccccc1)Nc1ccccc1Cl | -3% | 3 | 10 | -12% | 2% | ?
Cc1ccc(Nc2nc(N)c([N+](=O)[O-])c(N3CCOCC3)n2)cc1 | -17% | -7 | 5 | -2% | 0% | ?
COc1nc(Cl)cn(-c2ccc(C)cc2)c1=O | -6% | 12 | -11 | -40% | 3% | -5%
COc1cccc(CNCCSc2nnnn2C)c1OCc1ccc(Cl)cc1Cl | nt | nt | nt | -1% | 0% | nt
COc1ccc(C2c3ccc(O)cc3Oc3ncn(CCN4CCOCC4)c(=N)c32)cc1OC (centres undefined) | -4% | ? | -10 | -18% | 3% | -10%
SMILES | SW480 rerep | IL1B secr inh | Giardia killer | Vif-A3F inh | Vif-APOBEC3G blk | MCF10A rereplic
N#Cc1cccc(NC(=O)Cn2nc(Cc3ccncc3)c3ccccc3c2=O)c1 | nt | nt | nt | 1% | 1% | nt
CCCC(C)C(=O)Nc1nc(C)c(-c2csc(Nc3ccccc3OC)n2)s1 (centres undefined) | 7% | 3 | -2 | 7% | 3% | 21µM*
CCOC(=O)C(C)Nc1ncnc2onc(C)c12 (centres undefined) | nt | nt | nt | 3% | -1% | nt
O=C(CCN1CCOCC1)c1ccc(Cl)cc1 | 20% | -24 | -1 | 5% | -7% | 7.3µM*
NC(=S)NNC(=O)[C@@H]1CCCC[C@@H]1C(=O)O | 0.52µM* | 19 | 0 | -9% | 2% | -8%
OC(c1ccc(Cl)c(F)c1)c1ncc(-c2cccc3ccccc23)[nH]1 (centres undefined) | nt | -60* | nt | nt | -11% | nt
C=CC[n+]1c(-c2ccc(C)cc2)csc1Nc1c(C)n(C)n(-c2ccccc2)c1=O | -4% | 4 | -2 | 2% | 1% | 7%
COc1ccccc1-c1ccc(/C=C2/C=C(C)OC2=O)o1 | ? | -6 | 7 | -4% | -6% | 21µM*
CCn1cnc2cc(NCc3cccs3)ccc21 | -3% | -2 | -3 | 9% | 1% | -3%
O=C(COc1ccc2c(c1)OCO2)Nc1ccccc1F | -10% | 45 | -28 | 4% | -6% | 1%
O=C(Nc1ccccc1)N(Cc1c[nH]c2ccccc12)C1CCCCCC1 | nt | nt | nt | -4% | -7% | nt
CCOC(=O)C1=C(CC)Nc2ccccc2N=C1NC(=O)c1ccc(C)c(S(=O)(=O)N2CCOCC2)c1 | 8% | -10 | 11 | -15% | 1% | 3%
Cc1ccc2nc3c(cc(S(=O)(=O)c4ccccc4)c(=N)n3Cc3ccco3)c(=O)n2c1 | ? | -52* | 29 | ? | 1% | 10%
COc1ccc(-c2nc(-c3ccc(O)cc3O)cs2)cc1OC | ? | -67* | -10 | 2% | -28% | 21µM*
O=C1CCCc2[nH]c(=O)c(-c3nc(-c4cccc([N+](=O)[O-])c4)cs3)cc21 | nt | nt | nt | -9% | -1% | nt
CCCCOc1ccc(CNC(=O)c2ccc(NC(=O)N3CCSc4ncccc43)cc2)cc1 | nt | nt | nt | -5% | -1% | nt
C=CCSC1=NC(=O)/C(=C/c2cccs2)S1 | 3% | -100* | 13 | 6% | ? | 18µM*
O=c1c2ccccc2nc(-c2ccc(Cl)cc2)n1CCCOc1ccccc1F | nt | nt | nt | -6% | 4% | nt
N#Cc1c(N)[nH]c2ccc(Sc3ccccc3)cc12 | 4.1µM* | -8 | 0 | 5% | ? | 0.92µM*
COCCn1c(CNC(=O)c2cccc(N(C)C)c2)nc2cccnc21 | nt | nt | nt | 7% | 1% | nt
CCOCCCNC(=O)/C(C#N)=C/c1ccc(Cl)c([N+](=O)[O-])c1 | -4% | -29 | 27 | 0% | -29% | 18µM*
O=C(Nc1cccnc1)c1cc(-c2ccc(Br)cc2)nc2ccccc12 | 17% | -77* | 15 | -1% | -1% | ?
